# CYP2C19 inhib: blocks human cytochrome P450 2C19; inhibition, % at 5 µM; CYP2C19 Supersomes, luciferin-H EGE luminescence, 30 min; 96,000 compounds, 21% hits; P33261;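 active = CYP2C19 inhibition above a set limit at 5 µM in the primary screen, cut at about 50% in these data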;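 also: plate controls were negative control wells for no effect and 2.5 mM tranylcypromine positive control for full effect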
# Target sequence (P33261 whole entry, looked up): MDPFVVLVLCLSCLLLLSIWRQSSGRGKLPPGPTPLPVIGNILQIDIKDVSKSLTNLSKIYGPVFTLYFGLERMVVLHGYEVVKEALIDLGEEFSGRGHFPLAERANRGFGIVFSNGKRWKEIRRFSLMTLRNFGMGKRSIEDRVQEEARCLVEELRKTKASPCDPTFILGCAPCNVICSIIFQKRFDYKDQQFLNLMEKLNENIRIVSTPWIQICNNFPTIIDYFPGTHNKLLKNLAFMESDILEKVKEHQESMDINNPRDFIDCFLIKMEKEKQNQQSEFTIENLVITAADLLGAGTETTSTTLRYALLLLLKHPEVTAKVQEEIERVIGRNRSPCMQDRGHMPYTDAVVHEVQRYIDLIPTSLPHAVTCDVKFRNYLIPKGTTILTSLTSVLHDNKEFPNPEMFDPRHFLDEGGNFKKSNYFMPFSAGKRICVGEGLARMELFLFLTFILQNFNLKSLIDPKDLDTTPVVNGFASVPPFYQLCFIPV
# CYP2C9 inhib: inhibitors of human CYP2C9. P11712. CYP2C9 Supersomes, luciferin-H conversion, luminescence. inhibition, % at 5 µM. 96,000 compounds, 20% hits;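 active = blocking of liver enzyme CYP2C9 beyond about 50% at 5 µM, limit read from the data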
# CYP2C19 act: cytochrome P450 2C19 (human) activation; P33261; recombinant CYP2C19, luciferin-H EGE luminescence; stronger effect = higher value; 0 = fully inhibited enzyme, 1 = untreated enzyme; activation factor at 5 µM; 96,000 tested, under 10 active; AID 1025;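 active = activation factor of at least 2 at 5 µM in the primary screen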;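 also: 0 = wells with 2.5 mM tranylcypromine and 1 = vehicle-only wells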
# PostGolgi ctrl: yeast control strain growth, post-Golgi counter-screen; efflux-deficient yeast background strain, growth absorbance A615, 16 h; inhibition, % at 10 µM; 98,000 compounds, 5% hits
# CYP2C9 activ: CYP2C9 (human) activation | activation factor at 5 µM | recombinant CYP2C9, luciferin-H conversion, luminescence; stronger effect = higher value; factor 1 = untreated enzyme, 0 = blocked | 96,000 compounds, 1.4% hits;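 active = activation factor of 2 or more for CYP2C9 at a 5 µM dose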;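 also: 0 = sulfaphenazole-blocked wells and 1 = vehicle-only wells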
# PostGolgi yeast: growth inhibition of a yeast mutant, post-Golgi transport screen. post-Golgi transport phenotypic cell assay. inhibition, % at 10 µM. 98,000 compounds, 0.9% hits. AID 739;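 also: yeast cells grown in 1536-well plates; yeast grown about 18 h at 30C before absorbance read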
# * hit, by the source's call; nt = no result shown. Most compounds without a hit are left out; they make up all but 32% or so of the library. Rule as the data show it, unless noted: active = inhibition above about 30%; inactive = the rest.
SMILES,CYP2C19 inhib,CYP2C9 inhib,CYP2C19 act,PostGolgi ctrl,CYP2C9 activ,PostGolgi yeast
Cc1cccc2cc(C#N)c(NCCNC(=S)NCCCN3CCOCC3)nc12,6.0,71.2*,0.9,0.3,0.3,-3.5
CCOC(=O)c1c(C)[nH]c(C)c1C(=O)CSc1nnnn1-c1ccccc1,99.0*,88.1*,0,8.2,0.1,9.5
O=C(Nc1ccc(F)cc1)c1ccccc1F,1.4,-18.7,1,-0.5,1.2,29.0
COc1ccc(N2CC(O)=C(c3nc4ccccc4s3)C2=N)c(OC)c1,55.2*,3.9,0.4,14.4,1,-2.3
CCn1c(SCC(=O)Nc2nc(C)c(C(=O)OC)s2)nnc1C(C)C,50.0*,34.0,0.5,15.1,0.7,-8.2
COc1ccccc1N1CCN(C(=O)c2ccccc2Oc2ccccc2)CC1,74.5*,75.0*,0.3,8.3,0.3,-0.2
O=C(CN(Cc1ccc2c(c1)OCO2)C(=O)CSc1nc2ccccc2o1)NC1CCCCC1,97.5*,96.0*,0,4.3,0,5.2
O=C(c1noc2c1CCCC2)N1CCN(c2ccc(F)cc2)CC1,2.4,0.6,1,34.1*,1,4.1
Cc1ccc(CC2CC(=O)N(c3cc(C)on3)C2=O)cc1 (centres undefined),53.7*,34.2,0.5,26.1,0.7,-2.4
COc1ccc(Cn2nnnc2C(c2cc3ccc(OC)cc3[nH]c2=O)N2CCC(C)CC2)cc1 (centres undefined),24.2,23.4,0.8,-5.2,0.8,13.2
CSc1ccccc1C(=O)Nc1cccc(C)c1,18.2,2.0,0.8,15.8,1,-2.8
Cc1nc2c(C)cccn2c1/C(O)=C1\C(=O)C(=O)N(CCN2CCOCC2)C1c1cccs1 (centres undefined),32.1,6.5,0.7,4.1,0.9,-2.6
O=C(NCCCN=C1NS(=O)(=O)c2ccccc21)c1ccncc1,21.5,79.8*,0.8,0.6,0.2,21.8
COc1ccccc1C(=O)Nc1ccc2c(c1)OCCO2,11.4,-108.2,0.9,-3.1,2.1*,16.5
CCOC(=O)Cc1nnc(Nc2cccc(C)c2)c2ccccc12,-3.3,-7.1,1,4.0,1.1,0.5
CC(C)C(O)P(=O)(OCc1ccccc1)c1ccc(N(C)C)cc1 (centres undefined),53.6*,5.0,0.5,-0.2,0.9,-8.2
CSc1nc(C)cc(OCCNS(=O)(=O)c2cc(C)ccc2C)n1,40.4,46.4,0.6,6.5,0.5,-12.4
N#Cc1c(-c2ccccc2)nc2n(-c3ccccc3)nc(C(=O)Nc3ccccc3)n2c1=O,20.5,41.3,0.8,18.9,0.6,3.5
COc1ccc(C2Nc3ccccc3C(=O)N2Cc2ccco2)cc1COc1ccc([N+](=O)[O-])cc1 (centres undefined),39.2,96.4*,0.6,8.0,0,-0.9
CCc1cc2c(C)cc(=O)oc2cc1OC(=O)C1CCCN1C(=O)OC(C)(C)C (centres undefined),29.7,38.9,0.7,20.3,0.6,10.1
CCOc1ncccc1C(=O)OCC(=O)NCCc1ccccc1,67.7*,15.5,0.3,-5.3,0.8,-1.1
COCCN1Cc2cccc(C(=O)NCc3ccccn3)c2C1=O,43.3,13.7,0.6,-3.6,0.9,-10.0
O=C(NCC1CCCO1)C1CCN(c2ccc(S(=O)(=O)N3CCCC3)cc2)CC1 (centres undefined),0.7,43.6,1,6.0,0.6,-4.4
Cc1nn(-c2ccccc2)c(C)c1C(=O)OCC(=O)N1CCN(S(=O)(=O)c2ccccc2)CC1,33.3,17.1,0.7,96.5*,0.8,29.8
CCC(Sc1nnc2c3ccccc3n(CC)c2n1)C(=O)Nc1sc2c(c1C#N)CCCC2 (centres undefined),37.6,51.9*,0.6,0.4,0.5,-3.7
SMILES,CYP2C19 inhib,CYP2C9 inhib,CYP2C19 act,PostGolgi ctrl,CYP2C9 activ,PostGolgi yeast
CCOC(=O)CSc1nnc(CNC(=O)c2cccs2)n1CCc1ccccc1,35.9,13.8,0.6,-2.4,0.9,8.9
O=[N+]([O-])c1cc([N+](=O)[O-])c(N2CCOCC2)cc1NCc1ccccc1,29.0,85.5*,0.7,10.4,0.1,8.9
Cc1ccc(C2N(c3ccccc3)C(=S)N3CCCN23)cc1 (centres undefined),34.3,24.7,0.7,4.7,0.8,-2.1
CCCCN(CCCC)C(=O)CSc1nnc(-c2cc(OC)c(OC)c(OC)c2)o1,36.9,-57.4,0.6,8.2,1.6,-7.0
CC(=O)c1ccc(N2C(=O)NC3(CCCCC3)C2=O)cc1,25.6,-0.3,0.7,11.4,1,2.1
COc1ccc(N2CCN(C(c3cc4cc(C)ccc4[nH]c3=O)c3nnnn3Cc3ccccc3)CC2)cc1 (centres undefined),21.3,23.2,0.8,3.6,0.8,-0.2
Cc1nn2c(-c3ccc(Cl)cc3)nnc2s1,56.2*,6.4,0.4,nt,0.9,nt
CCn1c2ccccc2c2cc(NC(=O)c3cc(OC)c(OC)c(OC)c3)ccc21,49.3,36.1,0.5,3.0,0.6,-14.1
COC(=O)CSc1nc2nc(C)c(Br)cc2[nH]1,22.8,17.5,0.8,22.6,0.8,16.3
CCOc1ccc(-c2nnc3sc(COc4ccc(Cl)cc4)nn23)cc1,17.7,-6.9,0.8,6.4,1.1,23.2
CCN(CC)S(=O)(=O)c1cccc(C(=O)OCC(=O)Nc2ccccc2OC(F)F)c1,84.3*,88.1*,0.2,-1.0,0.1,-4.8

# Assay outcomes as filed in PubChem BioAssay.
